# According to PMC7862700, “An all-to-all approach to the identification of sequence-specific readers for epigenetic DNA modifications on cytosine”:
# What was measured:
# Experiment in all cases: DAPPL (digital affinity profiling via proximity ligation, sequencing); 10 mM Tris-HCl pH 7.5, 50 mM NaCl, 1 mM DTT, 4% glycerol, room temperature, 30 min; GST-TFs on glutathione beads, 16-mer random dsDNA library, 0.1% formaldehyde crosslink after washing; high values mean tight binding
# FLI1 = target: T1, FLI1 (Homo sapiens, UniProt Q01543 1-452); details: protein: recombinant; tags: N-terminal GST; dsDNA, one strand shown
# T1 sequence: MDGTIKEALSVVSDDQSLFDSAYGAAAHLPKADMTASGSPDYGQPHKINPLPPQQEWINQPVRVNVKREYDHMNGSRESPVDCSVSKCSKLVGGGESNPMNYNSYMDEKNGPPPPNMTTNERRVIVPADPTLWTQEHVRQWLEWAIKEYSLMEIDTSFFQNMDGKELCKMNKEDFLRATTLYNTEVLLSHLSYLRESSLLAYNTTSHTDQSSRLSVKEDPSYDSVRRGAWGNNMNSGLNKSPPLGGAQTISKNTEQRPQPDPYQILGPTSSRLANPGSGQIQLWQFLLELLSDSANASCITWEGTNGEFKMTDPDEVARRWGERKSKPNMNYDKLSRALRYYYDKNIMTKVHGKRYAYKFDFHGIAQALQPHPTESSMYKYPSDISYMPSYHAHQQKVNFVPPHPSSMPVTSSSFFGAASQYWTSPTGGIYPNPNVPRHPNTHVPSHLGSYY
# Outline: (§1)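 The binding signal reported is, for every hexamer, its read frequency for a factor over its read frequency for the tag-only sample. Reads came from pools of yeast-expressed, GST-fused human transcription factors on glutathione beads, barcoded with DNA and mixed with that sample, which were incubated with 200 nmole of a random double-stranded 16-mer DNA library in Tris/NaCl/DTT/glycerol buffer at room temperature for 30 min. After washing, the pools were crosslinked with 0.1% formaldehyde, proximity-ligated with BsaI/T4 ligase for 1 h at 37 °C, PCR-amplified and sequenced on an Illumina NextSeq500.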
# ELK1 = target: T2, ELK1 (Homo sapiens, UniProt P19419 1-428); details: protein: recombinant; tags: N-terminal GST; dsDNA, one strand shown
# T2 sequence: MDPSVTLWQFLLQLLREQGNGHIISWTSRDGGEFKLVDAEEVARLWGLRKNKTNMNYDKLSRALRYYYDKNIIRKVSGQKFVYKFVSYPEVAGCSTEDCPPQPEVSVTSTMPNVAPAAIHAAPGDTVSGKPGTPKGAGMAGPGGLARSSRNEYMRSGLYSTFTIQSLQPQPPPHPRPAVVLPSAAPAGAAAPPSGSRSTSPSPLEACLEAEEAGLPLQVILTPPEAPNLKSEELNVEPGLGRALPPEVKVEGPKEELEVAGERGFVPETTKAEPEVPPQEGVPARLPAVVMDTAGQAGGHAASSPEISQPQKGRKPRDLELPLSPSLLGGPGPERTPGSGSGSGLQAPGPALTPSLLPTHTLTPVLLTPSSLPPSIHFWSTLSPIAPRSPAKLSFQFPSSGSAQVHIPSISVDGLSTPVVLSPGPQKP
# Outline: as §1
# GABPA = target: T3, GABPA (Homo sapiens, UniProt Q06546 1-454); details: protein: recombinant; tags: N-terminal GST; dsDNA, one strand shown
# T3 sequence: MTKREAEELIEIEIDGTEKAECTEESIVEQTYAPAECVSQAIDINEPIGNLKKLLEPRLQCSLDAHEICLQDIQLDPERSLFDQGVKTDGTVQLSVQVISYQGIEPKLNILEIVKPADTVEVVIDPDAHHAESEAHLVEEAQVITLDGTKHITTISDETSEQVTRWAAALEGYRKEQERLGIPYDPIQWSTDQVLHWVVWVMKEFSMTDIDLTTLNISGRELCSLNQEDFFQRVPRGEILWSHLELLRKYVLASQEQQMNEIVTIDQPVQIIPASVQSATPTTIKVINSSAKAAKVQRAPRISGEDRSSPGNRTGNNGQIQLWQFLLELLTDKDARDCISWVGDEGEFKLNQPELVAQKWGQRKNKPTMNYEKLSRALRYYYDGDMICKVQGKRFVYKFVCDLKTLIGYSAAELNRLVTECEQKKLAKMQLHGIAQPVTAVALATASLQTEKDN
# Outline: as §1
# ERG = target: T4, ERG (Homo sapiens, UniProt P11308 1-479); details: protein: recombinant; tags: N-terminal GST; dsDNA, one strand shown
# T4 sequence: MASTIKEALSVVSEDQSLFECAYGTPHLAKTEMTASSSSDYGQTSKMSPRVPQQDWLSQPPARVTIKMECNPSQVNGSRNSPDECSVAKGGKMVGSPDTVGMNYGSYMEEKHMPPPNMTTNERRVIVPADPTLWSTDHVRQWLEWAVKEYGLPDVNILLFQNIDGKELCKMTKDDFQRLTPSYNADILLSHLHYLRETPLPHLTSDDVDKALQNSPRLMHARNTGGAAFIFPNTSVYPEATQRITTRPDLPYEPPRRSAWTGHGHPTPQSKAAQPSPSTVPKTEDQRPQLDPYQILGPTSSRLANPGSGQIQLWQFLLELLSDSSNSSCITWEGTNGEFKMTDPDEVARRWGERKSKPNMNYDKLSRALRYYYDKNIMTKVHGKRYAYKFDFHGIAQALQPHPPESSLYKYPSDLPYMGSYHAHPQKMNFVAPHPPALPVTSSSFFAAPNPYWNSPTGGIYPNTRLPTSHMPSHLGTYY
# Outline: as §1
# ELF1 = ELF1 (Homo sapiens, UniProt P32519 1-619); details: protein: recombinant; tags: N-terminal GST; dsDNA, one strand shown
# Outline: as §1
# EHF = target: T5, EHF (Homo sapiens, UniProt Q9NZC4 1-300); details: protein: recombinant; tags: N-terminal GST; dsDNA, one strand shown
# T5 sequence: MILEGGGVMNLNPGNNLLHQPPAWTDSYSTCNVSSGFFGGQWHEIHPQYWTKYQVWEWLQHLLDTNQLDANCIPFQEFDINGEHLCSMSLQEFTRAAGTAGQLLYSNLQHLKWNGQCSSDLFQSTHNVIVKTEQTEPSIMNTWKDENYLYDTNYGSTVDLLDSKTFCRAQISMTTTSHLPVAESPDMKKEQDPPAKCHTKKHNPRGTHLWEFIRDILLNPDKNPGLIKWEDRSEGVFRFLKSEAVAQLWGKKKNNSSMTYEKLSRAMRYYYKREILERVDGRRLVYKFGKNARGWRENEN
# Outline: as §1
# SPI1 = SPI1 (Homo sapiens, UniProt P17947 1-270); details: protein: recombinant; tags: N-terminal GST; dsDNA, one strand shown
# Outline: as §1
# SPIB = SPIB (Homo sapiens, UniProt Q01892 1-262); details: protein: recombinant; tags: N-terminal GST; dsDNA, one strand shown
# Outline: as §1
# ELK3 = target: T6, ELK3 (Homo sapiens, UniProt P41970 1-407); details: protein: recombinant; tags: N-terminal GST; dsDNA, one strand shown
# T6 sequence: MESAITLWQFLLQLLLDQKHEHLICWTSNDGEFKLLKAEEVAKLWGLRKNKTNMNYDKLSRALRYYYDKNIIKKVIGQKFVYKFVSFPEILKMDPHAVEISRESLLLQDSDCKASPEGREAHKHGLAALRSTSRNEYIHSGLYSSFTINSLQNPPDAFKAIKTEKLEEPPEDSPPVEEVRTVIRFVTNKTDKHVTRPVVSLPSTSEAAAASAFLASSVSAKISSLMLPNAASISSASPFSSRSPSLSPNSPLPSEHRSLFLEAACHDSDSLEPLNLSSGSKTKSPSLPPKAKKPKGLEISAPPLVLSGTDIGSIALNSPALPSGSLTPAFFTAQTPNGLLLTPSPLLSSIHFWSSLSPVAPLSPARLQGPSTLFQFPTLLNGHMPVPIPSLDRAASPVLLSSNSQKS
# Outline: as §1
# FEV = target: T7, FEV (Homo sapiens, UniProt Q99581 1-238); details: protein: recombinant; tags: N-terminal GST; dsDNA, one strand shown
# T7 sequence: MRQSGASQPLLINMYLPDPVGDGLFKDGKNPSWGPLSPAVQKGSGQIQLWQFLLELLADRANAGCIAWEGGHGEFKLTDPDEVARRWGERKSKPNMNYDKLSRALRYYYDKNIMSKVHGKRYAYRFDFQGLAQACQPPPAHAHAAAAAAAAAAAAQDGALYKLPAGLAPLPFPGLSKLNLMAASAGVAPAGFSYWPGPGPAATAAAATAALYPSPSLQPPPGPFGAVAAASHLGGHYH
# Outline: as §1
# ETV5 = ETV5 (Homo sapiens, UniProt P41161 1-510); details: protein: recombinant; tags: N-terminal GST; dsDNA, one strand shown
# Outline: as §1
# HSF1 = HSF1 (Homo sapiens, UniProt Q00613 1-529); details: protein: recombinant; tags: N-terminal GST; chain copies: 3; dsDNA, one strand shown
# Outline: as §1
# SPIC = target: T8, SPIC (Homo sapiens, UniProt Q8N5J4 1-248); details: protein: recombinant; tags: N-terminal GST; dsDNA, one strand shown
# T8 sequence: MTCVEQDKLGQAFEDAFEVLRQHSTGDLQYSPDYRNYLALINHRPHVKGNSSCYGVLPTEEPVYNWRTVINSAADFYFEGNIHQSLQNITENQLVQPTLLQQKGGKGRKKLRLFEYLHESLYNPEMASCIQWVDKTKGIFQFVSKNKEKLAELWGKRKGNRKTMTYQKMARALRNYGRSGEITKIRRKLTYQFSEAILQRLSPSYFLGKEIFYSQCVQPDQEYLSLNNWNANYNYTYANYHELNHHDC
# Outline: as §1
# ELF4 = ELF4 (Homo sapiens, UniProt Q99607 1-663); details: protein: recombinant; tags: N-terminal GST; dsDNA, one strand shown
# Outline: as §1
# ELK4 = target: T9, ELK4 (Homo sapiens, UniProt P28324-2 1-405); details: protein: recombinant; tags: N-terminal GST; dsDNA, one strand shown
# T9 sequence: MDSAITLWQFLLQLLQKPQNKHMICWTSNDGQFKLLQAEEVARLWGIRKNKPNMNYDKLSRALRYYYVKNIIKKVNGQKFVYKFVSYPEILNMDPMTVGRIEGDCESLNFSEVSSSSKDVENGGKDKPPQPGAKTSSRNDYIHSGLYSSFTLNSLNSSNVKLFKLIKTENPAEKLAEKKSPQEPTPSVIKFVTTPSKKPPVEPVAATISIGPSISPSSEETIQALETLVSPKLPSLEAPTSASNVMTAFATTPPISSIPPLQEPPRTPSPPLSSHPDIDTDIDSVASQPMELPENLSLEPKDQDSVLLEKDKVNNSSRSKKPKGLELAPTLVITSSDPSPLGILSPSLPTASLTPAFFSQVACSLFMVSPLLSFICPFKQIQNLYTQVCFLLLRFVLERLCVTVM
# Outline: as §1
# ETV2 = target: T10, ETV2 (Homo sapiens, UniProt O00321 1-342); details: protein: recombinant; tags: N-terminal GST; dsDNA, one strand shown
# T10 sequence: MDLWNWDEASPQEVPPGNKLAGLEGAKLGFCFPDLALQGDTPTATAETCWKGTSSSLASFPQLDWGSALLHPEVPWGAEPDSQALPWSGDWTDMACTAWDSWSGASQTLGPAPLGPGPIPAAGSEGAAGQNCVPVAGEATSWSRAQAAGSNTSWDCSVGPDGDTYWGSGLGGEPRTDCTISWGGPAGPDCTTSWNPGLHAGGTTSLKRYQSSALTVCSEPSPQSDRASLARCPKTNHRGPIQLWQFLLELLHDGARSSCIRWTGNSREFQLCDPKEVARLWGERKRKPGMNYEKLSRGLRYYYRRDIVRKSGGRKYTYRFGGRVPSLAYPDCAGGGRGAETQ
# Outline: as §1
# ELF3 = target: T11, ELF3 (Homo sapiens, UniProt P78545 1-371); details: protein: recombinant; tags: N-terminal GST; dsDNA, one strand shown
# T11 sequence: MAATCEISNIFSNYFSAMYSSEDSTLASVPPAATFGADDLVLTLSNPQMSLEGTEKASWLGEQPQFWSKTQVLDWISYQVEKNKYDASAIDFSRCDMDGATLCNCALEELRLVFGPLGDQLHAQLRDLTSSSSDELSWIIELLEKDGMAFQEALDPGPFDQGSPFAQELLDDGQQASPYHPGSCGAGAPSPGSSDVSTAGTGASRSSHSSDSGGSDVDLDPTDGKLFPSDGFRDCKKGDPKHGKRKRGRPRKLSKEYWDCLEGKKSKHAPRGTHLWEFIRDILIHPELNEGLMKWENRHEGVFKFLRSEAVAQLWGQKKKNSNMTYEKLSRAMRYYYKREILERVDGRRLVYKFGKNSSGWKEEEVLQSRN
# Outline: as §1
# ETV1 = ETV1 (Homo sapiens, UniProt P50549 1-477); details: protein: recombinant; tags: N-terminal GST; dsDNA, one strand shown
# Outline: as §1
# Chain of ELF4 (Q99607 whole entry): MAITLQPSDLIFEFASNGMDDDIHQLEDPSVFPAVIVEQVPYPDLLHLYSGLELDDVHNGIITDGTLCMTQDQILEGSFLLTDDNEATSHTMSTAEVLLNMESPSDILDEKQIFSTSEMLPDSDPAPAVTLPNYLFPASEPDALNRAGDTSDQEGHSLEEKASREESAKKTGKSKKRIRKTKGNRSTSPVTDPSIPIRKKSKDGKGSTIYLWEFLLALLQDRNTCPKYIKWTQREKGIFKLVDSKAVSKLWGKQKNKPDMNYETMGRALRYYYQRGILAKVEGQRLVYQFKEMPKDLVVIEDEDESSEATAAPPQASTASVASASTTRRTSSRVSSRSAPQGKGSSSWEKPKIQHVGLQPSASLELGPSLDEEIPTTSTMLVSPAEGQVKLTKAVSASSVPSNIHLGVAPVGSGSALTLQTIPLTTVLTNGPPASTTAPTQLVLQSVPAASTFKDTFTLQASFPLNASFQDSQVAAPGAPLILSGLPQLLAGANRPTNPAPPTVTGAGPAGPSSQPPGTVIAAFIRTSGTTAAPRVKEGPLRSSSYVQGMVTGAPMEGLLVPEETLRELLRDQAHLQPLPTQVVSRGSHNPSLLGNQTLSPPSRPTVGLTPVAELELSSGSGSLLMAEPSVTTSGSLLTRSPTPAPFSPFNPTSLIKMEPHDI
# Chain of ELF1 (P32519 whole entry): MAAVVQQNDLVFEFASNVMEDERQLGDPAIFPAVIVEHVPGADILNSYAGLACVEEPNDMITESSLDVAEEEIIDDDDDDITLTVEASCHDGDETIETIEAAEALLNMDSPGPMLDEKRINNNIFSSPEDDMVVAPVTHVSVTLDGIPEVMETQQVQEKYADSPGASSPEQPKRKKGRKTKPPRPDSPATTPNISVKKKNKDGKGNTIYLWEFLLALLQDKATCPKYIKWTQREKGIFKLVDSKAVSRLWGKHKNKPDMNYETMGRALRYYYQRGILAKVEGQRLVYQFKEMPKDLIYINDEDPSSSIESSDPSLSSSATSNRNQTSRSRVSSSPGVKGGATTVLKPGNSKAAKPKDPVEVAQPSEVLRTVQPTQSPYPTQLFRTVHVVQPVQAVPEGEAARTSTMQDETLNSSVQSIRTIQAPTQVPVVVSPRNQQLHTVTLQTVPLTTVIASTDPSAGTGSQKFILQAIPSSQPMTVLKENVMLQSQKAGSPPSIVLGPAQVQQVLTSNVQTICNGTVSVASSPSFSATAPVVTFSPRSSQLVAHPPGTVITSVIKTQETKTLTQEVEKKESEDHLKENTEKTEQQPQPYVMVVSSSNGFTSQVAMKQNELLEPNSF
# Chain of HSF1 (Q00613 whole entry): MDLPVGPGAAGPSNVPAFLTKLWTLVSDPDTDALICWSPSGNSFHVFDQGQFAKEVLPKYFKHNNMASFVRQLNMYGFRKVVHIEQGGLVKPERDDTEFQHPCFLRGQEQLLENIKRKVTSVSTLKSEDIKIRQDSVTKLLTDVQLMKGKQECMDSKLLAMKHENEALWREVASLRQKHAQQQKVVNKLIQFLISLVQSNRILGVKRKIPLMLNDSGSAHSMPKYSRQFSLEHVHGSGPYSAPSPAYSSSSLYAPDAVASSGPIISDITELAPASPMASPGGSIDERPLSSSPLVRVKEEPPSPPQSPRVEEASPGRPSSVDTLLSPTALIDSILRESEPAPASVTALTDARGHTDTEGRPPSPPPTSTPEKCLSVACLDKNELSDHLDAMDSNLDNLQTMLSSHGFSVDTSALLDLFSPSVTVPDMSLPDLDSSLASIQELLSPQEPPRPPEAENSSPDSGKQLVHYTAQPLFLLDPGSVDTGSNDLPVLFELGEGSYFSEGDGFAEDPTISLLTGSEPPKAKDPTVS
# Chain of ETV1 (P50549 whole entry): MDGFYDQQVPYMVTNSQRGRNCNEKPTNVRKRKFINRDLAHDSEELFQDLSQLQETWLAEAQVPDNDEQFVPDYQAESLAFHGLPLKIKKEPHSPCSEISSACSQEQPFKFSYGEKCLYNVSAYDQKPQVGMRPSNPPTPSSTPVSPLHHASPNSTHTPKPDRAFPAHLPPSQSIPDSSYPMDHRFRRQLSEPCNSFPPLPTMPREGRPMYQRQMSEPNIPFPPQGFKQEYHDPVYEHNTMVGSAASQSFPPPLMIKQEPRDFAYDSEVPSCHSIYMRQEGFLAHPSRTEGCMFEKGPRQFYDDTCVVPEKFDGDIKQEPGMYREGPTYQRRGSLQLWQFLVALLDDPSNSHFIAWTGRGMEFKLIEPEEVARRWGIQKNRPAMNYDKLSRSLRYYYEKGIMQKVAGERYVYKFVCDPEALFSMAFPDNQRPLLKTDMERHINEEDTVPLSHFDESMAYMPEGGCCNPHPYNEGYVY
# Chain of ETV5 (P41161 whole entry): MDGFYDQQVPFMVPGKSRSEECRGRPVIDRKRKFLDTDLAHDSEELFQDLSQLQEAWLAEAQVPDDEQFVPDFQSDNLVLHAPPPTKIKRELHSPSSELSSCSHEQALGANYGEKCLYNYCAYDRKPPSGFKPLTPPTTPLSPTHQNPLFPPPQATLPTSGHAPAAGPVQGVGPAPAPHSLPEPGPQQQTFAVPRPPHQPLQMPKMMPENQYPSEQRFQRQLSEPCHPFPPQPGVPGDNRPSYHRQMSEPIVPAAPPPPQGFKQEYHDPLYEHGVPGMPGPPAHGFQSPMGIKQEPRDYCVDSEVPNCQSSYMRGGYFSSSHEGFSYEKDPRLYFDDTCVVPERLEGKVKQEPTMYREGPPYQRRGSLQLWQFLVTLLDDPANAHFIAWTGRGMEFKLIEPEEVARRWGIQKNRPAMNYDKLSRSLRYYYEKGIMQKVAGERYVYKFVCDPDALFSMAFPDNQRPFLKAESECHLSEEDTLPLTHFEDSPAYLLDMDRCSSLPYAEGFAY
# Chain of SPIB (Q01892 whole entry): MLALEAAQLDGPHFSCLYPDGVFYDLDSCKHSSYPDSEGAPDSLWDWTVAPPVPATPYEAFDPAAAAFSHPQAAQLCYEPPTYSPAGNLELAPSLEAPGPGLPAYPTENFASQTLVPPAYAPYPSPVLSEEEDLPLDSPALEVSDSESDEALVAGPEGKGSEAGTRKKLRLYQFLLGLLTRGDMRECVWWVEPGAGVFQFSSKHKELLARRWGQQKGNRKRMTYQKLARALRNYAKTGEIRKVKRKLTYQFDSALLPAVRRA
sequence,measurement,setting,value
CACTCC,binding signal,FLI1,"1.27 fold enrichment (6-mer frequency, TF over GST control)"
same,binding signal,ELK1,"1.41 fold enrichment (6-mer frequency, TF over GST control)"
same,binding signal,GABPA,"1.32 fold enrichment (6-mer frequency, TF over GST control)"
same,binding signal,ERG,"1.29 fold enrichment (6-mer frequency, TF over GST control)"
same,binding signal,ELF1,"1.34 fold enrichment (6-mer frequency, TF over GST control)"
same,binding signal,EHF,"1.17 fold enrichment (6-mer frequency, TF over GST control)"
same,binding signal,SPI1,"1.23 fold enrichment (6-mer frequency, TF over GST control)"
same,binding signal,SPIB,"1.33 fold enrichment (6-mer frequency, TF over GST control)"
same,binding signal,ELK3,"1.27 fold enrichment (6-mer frequency, TF over GST control)"
same,binding signal,FEV,"1.28 fold enrichment (6-mer frequency, TF over GST control)"
same,binding signal,ETV5,"1.27 fold enrichment (6-mer frequency, TF over GST control)"
same,binding signal,HSF1,"1.05 fold enrichment (6-mer frequency, TF over GST control)"
same,binding signal,SPIC,"1.28 fold enrichment (6-mer frequency, TF over GST control)"
same,binding signal,ELF4,"1.34 fold enrichment (6-mer frequency, TF over GST control)"
same,binding signal,ELK4,"1.35 fold enrichment (6-mer frequency, TF over GST control)"
same,binding signal,ETV2,"1.17 fold enrichment (6-mer frequency, TF over GST control)"
same,binding signal,ELF3,"1.23 fold enrichment (6-mer frequency, TF over GST control)"
same,binding signal,ETV1,"1.27 fold enrichment (6-mer frequency, TF over GST control)"
